# “And” between values parts separate entries of the source, which are not always exact repeats. Identical values can stand only once. Like-named read-outs stand apart in the source and are kept apart here.
# Legend:
# Details in all cases: n = 1
# ACVR2B = test system: ACVR2B
# ACVRL1 = test system: ACVRL1
# ADCK3 = test system: T1, ADCK3
# T1 construct: gene CABC1
# ADCK4 = test system: ADCK4
# AKT1 = test system: AKT1
# AKT2 = test system: AKT2
# AKT3 = test system: AKT3
# ALK = test system: ALK
# AMPK-alpha1 = test system: T2, AMPK-alpha1
# T2 construct: gene PRKAA1
# AMPK-alpha2 = test system: T3, AMPK-alpha2
# T3 construct: gene PRKAA2
# [1] = concentration: 1 μM, replicates: in singlicate
# [2] = concentration: 1 μM,replicates: in singlicate, 1 µM
# 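Also: KINOMEscan kinase panel screen.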
smiles,measurement,setting,value
CCCc1ccc(S(=O)(=O)NC2CCN(c3ccnc(Nc4ccc(F)cc4)n3)C2)cc1 (stereo not drawn) [GSK1379715],%Inh,ACVR2B; [1],0%
same,%Inh,ACVRL1; [1],0%
same,%Inh,ADCK3; [1],14%
same,%Inh,ADCK4; [1],34%
same,%Inh,AKT1; [1],0%
same,%Inh,AKT2; [1],100%
same,%Inh,AKT3; [1],0%
same,%Inh,ALK; [1],32%
same,%Inh,AMPK-alpha1; [1],6%
same,%Inh,AMPK-alpha2; [1],0%
Cc1cccc(-c2nc(Nc3cccc(C(N)=O)c3)c3ccccc3n2)n1 [GW876019],%Inh,ACVR2B; [1],19%
same,%Inh,ACVRL1; [1],0%
same,%Inh,ADCK3; [1],20%
same,%Inh,ADCK4; [1],26%
same,%Inh,AKT1; [1],9%
same,%Inh,AKT2; [1],0%
same,%Inh,AKT3; [1],0%
same,%Inh,ALK; [1],22%
same,%Inh,AMPK-alpha1; [1],31%
same,%Inh,AMPK-alpha2; [1],0%
COc1ccccc1CNC(=O)c1cc(C(=O)c2ccccc2C)c[nH]1 [GSK364507],%Inh,ACVR2B; [1],0%
same,%Inh,ACVRL1; [1],0%
same,%Inh,ADCK3; [1],13%
same,%Inh,ADCK4; [1],34%
same,%Inh,AKT1; [1],0%
same,%Inh,AKT2; [1],17%
same,%Inh,AKT3; [1],0%
same,%Inh,ALK; [1],21%
same,%Inh,AMPK-alpha1; [1],0%
same,%Inh,AMPK-alpha2; [1],0%
Cc1cc(N2Cc3ccccc3C2)nc(Nc2ccc(S(=O)(=O)N3CCOCC3)cc2)n1.Cl [GSK1669917],%Inh,ACVR2B; [1],0%
same,%Inh,ACVRL1; [1],0%
same,%Inh,ADCK3; [1],7%
same,%Inh,ADCK4; [1],8%
same,%Inh,AKT1; [1],96.3%
same,%Inh,AKT2; [1],0%
same,%Inh,AKT3; [1],0%
same,%Inh,ALK; [1],5%
same,%Inh,AMPK-alpha1; [1],0%
same,%Inh,AMPK-alpha2; [1],16%
O=C(Nc1n[nH]c2nc(-c3nccs3)c(Br)cc12)C1CC1 [SB-742251],%Inh,ACVR2B; [1],11%
same,%Inh,ACVRL1; [1],0%
same,%Inh,ADCK3; [1],15%
same,%Inh,ADCK4; [1],19%
same,%Inh,AKT1; [1],0%
same,%Inh,AKT2; [1],1%
same,%Inh,AKT3; [1],0%
same,%Inh,ALK; [1],26%
same,%Inh,AMPK-alpha1; [1],10%
same,%Inh,AMPK-alpha2; [1],8%
Cc1ccc(NC(=O)Nc2cc(C(C)(C)C)nn2-c2ccccc2)cc1 [GSK1014915],%Inh,ACVR2B; [1],5%
same,%Inh,ACVRL1; [1],5%
same,%Inh,ADCK3; [1],25%
same,%Inh,ADCK4; [1],25%
same,%Inh,AKT1; [1],0%
same,%Inh,AKT2; [1],14%
same,%Inh,AKT3; [1],20%
same,%Inh,ALK; [1],28%
same,%Inh,AMPK-alpha1; [1],0%
same,%Inh,AMPK-alpha2; [1],11%
CC1=C(C(=O)Nc2cc3cn[nH]c3cc2F)C(c2ccc(C(F)(F)F)cc2)CC(=O)N1 (stereo not drawn) [GSK429286],%Inh,ACVR2B; [1],0%
same,%Inh,ACVRL1; [1],0%
same,%Inh,ADCK3; [1],11%
same,%Inh,ADCK4; [1],11%
same,%Inh,AKT1; [1],0%
same,%Inh,AKT2; [1],20%
same,%Inh,AKT3; [1],0%
same,%Inh,ALK; [1],29%
same,%Inh,AMPK-alpha1; [1],23%
same,%Inh,AMPK-alpha2; [1],19%
COc1cc2ncn(-c3cc(OCC4CCCO4)c(C(N)=O)s3)c2cc1OC (stereo not drawn) [GSK204607],%Inh,ACVR2B; [1],0%
same,%Inh,ACVRL1; [1],0%
same,%Inh,ADCK3; [1],23%
same,%Inh,ADCK4; [1],12%
same,%Inh,AKT1; [1],0%
same,%Inh,AKT2; [1],0%
same,%Inh,AKT3; [1],0%
same,%Inh,ALK; [1],0%
same,%Inh,AMPK-alpha1; [1],0%
same,%Inh,AMPK-alpha2; [1],2%
Cc1ccc(NC(=O)Nc2cccc(C(F)(F)F)c2)cc1 [GSK955403],%Inh,ACVR2B; 1 µM,0%
same,%Inh,ACVRL1; 1 µM,0%
same,%Inh,ADCK3; 1 µM,5%
same,%Inh,ADCK4; 1 µM,0%
same,%Inh,AKT1; 1 µM,12%
same,%Inh,AKT2; 1 µM,3%
same,%Inh,AKT3; 1 µM,0%
same,%Inh,ALK; 1 µM,0%
same,%Inh,AMPK-alpha1; 1 µM,0%
same,%Inh,AMPK-alpha2; 1 µM,0%
Cc1c(O)cccc1Nc1ccnc2ccc(C(F)(F)F)cc12.Cl [GW466413],%Inh,ACVR2B; [1],85%
same,%Inh,ACVRL1; [1],43%
same,%Inh,ADCK3; [1],0%
same,%Inh,ADCK4; [1],81%
same,%Inh,AKT1; [1],0%
same,%Inh,AKT2; [1],0%
same,%Inh,AKT3; [1],1%
same,%Inh,ALK; [1],25%
same,%Inh,AMPK-alpha1; [1],12%
same,%Inh,AMPK-alpha2; [1],16%
Cn1ccc2ncnc(Oc3cccc(C(=O)Nc4ccccc4)c3)c21,%Inh,ACVR2B; [1],1%
same,%Inh,ACVRL1; [1],0%
same,%Inh,ADCK3; [1],6%
same,%Inh,ADCK4; [1],17%
same,%Inh,AKT1; [1],0%
same,%Inh,AKT2; [1],0%
same,%Inh,AKT3; [1],10%
same,%Inh,ALK; [1],0%
same,%Inh,AMPK-alpha1; [1],0%
same,%Inh,AMPK-alpha2; [1],0%
Cc1ccc(C(=O)Nc2ccc(Nc3ccnc4cc(-c5ccccn5)ccc34)cc2O)cc1.Cl [GW440146],%Inh,ACVR2B; [1],25%
same,%Inh,ACVRL1; [1],0%
same,%Inh,ADCK3; [1],0%
same,%Inh,ADCK4; [1],0%
same,%Inh,AKT1; [1],0%
same,%Inh,AKT2; [1],19%
same,%Inh,AKT3; [1],0%
same,%Inh,ALK; [1],27%
same,%Inh,AMPK-alpha1; [1],4%
same,%Inh,AMPK-alpha2; [1],15%
Cc1c(Cn2ccn3c(=O)cc(N4CCOCC4)nc23)cccc1C(F)(F)F [GSK2289044],%Inh,ACVR2B; [1],0%
same,%Inh,ACVRL1; [1],0%
same,%Inh,ADCK3; [1],32%
same,%Inh,ADCK4; [1],0%
same,%Inh,AKT1; [1],0%
same,%Inh,AKT2; [1],19%
same,%Inh,AKT3; [1],86%
same,%Inh,ALK; [1],5%
same,%Inh,AMPK-alpha1; [1],23%
same,%Inh,AMPK-alpha2; [1],17%
CCn1c(-c2ccccn2)nc2cnccc21 [SB-736398],%Inh,ACVR2B; [1],0%
same,%Inh,ACVRL1; [1],0%
same,%Inh,ADCK3; [1],56%
same,%Inh,ADCK4; [1],6%
same,%Inh,AKT1; [1],0%
same,%Inh,AKT2; [1],19%
same,%Inh,AKT3; [1],0%
same,%Inh,ALK; [1],34%
same,%Inh,AMPK-alpha1; [1],5%
same,%Inh,AMPK-alpha2; [1],10%
Cl.c1ccc(-c2n[nH]cc2-c2ccnc(-c3ccc(CN4CCOCC4)cc3)c2)nc1 [GW776245],%Inh,ACVR2B; [1],9%
same,%Inh,ACVRL1; [1],0%
same,%Inh,ADCK3; [1],34%
same,%Inh,ADCK4; [1],0%
same,%Inh,AKT1; [1],17%
same,%Inh,AKT2; [1],0%
same,%Inh,AKT3; [1],0%
same,%Inh,ALK; [1],0%
same,%Inh,AMPK-alpha1; [1],0%
same,%Inh,AMPK-alpha2; [1],14%
O=S(=O)(c1ccc(-c2ccnc3[nH]ccc23)cc1)N1CCCC1 [GSK846226],%Inh,ACVR2B; [1],0%
same,%Inh,ACVRL1; [1],0%
same,%Inh,ADCK3; [1],7%
same,%Inh,ADCK4; [1],21%
same,%Inh,AKT1; [1],0%
same,%Inh,AKT2; [1],0%
same,%Inh,AKT3; [1],0%
same,%Inh,ALK; [1],10%
same,%Inh,AMPK-alpha1; [1],0%
same,%Inh,AMPK-alpha2; [1],0%
CSc1nn2c(=O)cc(N3CCOCC3)nc2n1Cc1cccc(C(F)(F)F)c1C [GSK2363608],%Inh,ACVR2B; [2],3% and 0%
same,%Inh,ACVRL1; [1],0%
same,%Inh,ADCK3; [2],5% and 0%
same,%Inh,ADCK4; [2],31% and 22%
same,%Inh,AKT1; [1],0%
same,%Inh,AKT2; [2],9% and 13%
same,%Inh,AKT3; [1],0%
same,%Inh,ALK; [2],23% and 31%
same,%Inh,AMPK-alpha1; [2],0% and 2%
same,%Inh,AMPK-alpha2; [2],14% and 0%
COC(=O)c1c(-c2ccccc2)c2cc(C(=O)O)ccc2c(=O)n1Cc1ccccc1,%Inh,ACVR2B; [1],0%
same,%Inh,ACVRL1; [1],20%
same,%Inh,ADCK3; [1],0%
same,%Inh,ADCK4; [1],0%
same,%Inh,AKT1; [1],0%
same,%Inh,AKT2; [1],0%
same,%Inh,AKT3; [1],1%
same,%Inh,ALK; [1],0%
same,%Inh,AMPK-alpha1; [1],0%
same,%Inh,AMPK-alpha2; [1],7%

# — PMC5540273 (PLoS ONE, 2017)
